The supplement of paper PMC3545927
This is one part of the list. No count for the full screen is at hand.

Target: furin, P09958
Assay: furin cleavage Z-score vs untreated control; higher = more cleavage, active = 3.5 or more, inactive = 1 or less, 8 variable residues between constant flanks
Procedure, shortened: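 Sequencing of released DNA, tagged with adapters by PCR, gave read counts used as abundance. That DNA was freed when purified furin cut N-terminally bead-bound 8-mer peptides fused to a cDNA oligonucleotide, in 0.01 ml reactions at 1:10 enzyme:substrate in 50 mM HEPES pH 7.5 with CaCl2 and NaCl, lasting 7.5, 15 or 30 min. The cleavage Z-score was the lowess-adjusted log count versus furin-free reactions, scaled by median absolute deviation.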

Sequence of furin, P09958 (P09958 whole entry): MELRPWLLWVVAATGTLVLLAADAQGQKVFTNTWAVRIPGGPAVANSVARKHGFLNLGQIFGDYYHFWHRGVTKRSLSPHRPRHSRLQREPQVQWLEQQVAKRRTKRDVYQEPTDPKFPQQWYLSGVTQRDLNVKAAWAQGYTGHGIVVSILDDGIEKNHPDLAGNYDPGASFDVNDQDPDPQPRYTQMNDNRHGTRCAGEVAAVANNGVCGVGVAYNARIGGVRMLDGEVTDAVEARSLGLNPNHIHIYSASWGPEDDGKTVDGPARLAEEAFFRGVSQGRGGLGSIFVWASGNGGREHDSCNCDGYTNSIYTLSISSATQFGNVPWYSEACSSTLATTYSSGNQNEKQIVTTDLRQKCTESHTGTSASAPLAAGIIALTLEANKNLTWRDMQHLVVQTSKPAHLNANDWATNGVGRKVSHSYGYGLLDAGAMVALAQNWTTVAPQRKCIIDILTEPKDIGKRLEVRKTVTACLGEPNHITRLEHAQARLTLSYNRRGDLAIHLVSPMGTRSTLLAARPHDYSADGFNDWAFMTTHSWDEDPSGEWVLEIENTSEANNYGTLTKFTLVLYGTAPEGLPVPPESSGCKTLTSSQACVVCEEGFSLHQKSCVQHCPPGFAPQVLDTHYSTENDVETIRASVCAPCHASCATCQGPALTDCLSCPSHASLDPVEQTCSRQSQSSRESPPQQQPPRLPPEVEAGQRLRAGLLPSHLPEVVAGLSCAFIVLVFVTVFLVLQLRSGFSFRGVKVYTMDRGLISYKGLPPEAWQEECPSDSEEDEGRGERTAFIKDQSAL

| Sequence | furin cleavage Z-score (7.5 min) | furin cleavage Z-score (15 min) | furin cleavage Z-score (30 min) |
| --- | --- | --- | --- |
| CANTPCSAHLAGNASASA [HC2481] | -0.479 (inactive) | -0.245 (inactive) | 0.352 (inactive) |
| CAMEECSWHLAGNASASA [HC1728] | -0.727 (inactive) | 1.63 | 1.16 |
| CAGNASRCWVAGNASASA [HC277] | -0.19 (inactive) | 0.165 (inactive) | -0.828 (inactive) |
| CARARRGVEVAGNASASA [FS-2647] | 4.52 (active) | 5.87 (active) | 6.09 (active) |
| CAQLPCEPEPAGNASASA [HC1240] | 0.775 (inactive) | -0.524 (inactive) | -0.783 (inactive) |
| CAFFSVLIARAGNASASA [HC1585] | -2.48 (inactive) | -0.777 (inactive) | -0.815 (inactive) |
| CAHLSRRRRNAGNASASA [FS-1007] | 11.1 (active) | 9.66 (active) | 7.89 (active) |
| CAYLLPRRGPAGNASASA [HC178] | -0.496 (inactive) | -0.768 (inactive) | -0.313 (inactive) |
| CAYLLRRRRNAGNASASA [FS-1620] | 5.7 (active) | 4.73 (active) | 3.09 |
| CAECTTPCSGAGNASASA [HC1144] | -0.495 (inactive) | -0.922 (inactive) | -0.582 (inactive) |
| CALSARRFRVAGNASASA [FS-1371] | 0.442 (inactive) | -0.766 (inactive) | 0.226 (inactive) |
| CAAIIPDREVAGNASASA [HC1007] | -0.132 (inactive) | -0.083 (inactive) | -0.0846 (inactive) |
| CAEVVTSTRVAGNASASA [HC2233] | -0.495 (inactive) | 0.515 (inactive) | -0.63 (inactive) |
| CAITSCSSNVAGNASASA [HC1552] | 0.153 (inactive) | 0.128 (inactive) | 0.563 (inactive) |
| CAATSRKRRVAGNASASA [FS-1311] | 7.4 (active) | 11 (active) | 9.97 (active) |
| CAAIGRSRRVAGNASASA [FS-114] | 2.54 | 1.95 | 4.65 (active) |
| CAKSVRKRRVAGNASASA [FS-603] | 10.7 (active) | 11.6 (active) | 9.56 (active) |
| CARSVRKVIVAGNASASA [FS-3099] | 0.811 (inactive) | -1.26 (inactive) | 0.845 (inactive) |
| CADDDKIVGGAGNASASA [EK7] | -1.75 (inactive) | -1.15 (inactive) | -0.908 (inactive) |
| CASTGFTKVCAGNASASA [HC439] | 0.727 (inactive) | -0.241 (inactive) | 0.58 (inactive) |
| CAPISYANGSAGNASASA [HC396] | 0.358 (inactive) | -0.237 (inactive) | 0.768 (inactive) |
| CACEECSQHLAGNASASA [HC1680] | -0.324 (inactive) | -2.23 (inactive) | -0.379 (inactive) |

| Sequence | furin cleavage Z-score (7.5 min) | furin cleavage Z-score (15 min) | furin cleavage Z-score (30 min) |
| --- | --- | --- | --- |
| CALNRRRRREAGNASASA [FS-355] | 12.7 (active) | 12.9 (active) | 8.21 (active) |
| CAVSAEEYVEAGNASASA [HC1203] | -1.9 (inactive) | 0.0508 (inactive) | 0.782 (inactive) |
| CARRNRRRREAGNASASA [FS-494] | 12 (active) | 13.6 (active) | 9.7 (active) |
| CARDARRLKEAGNASASA [FS-2900] | 0.375 (inactive) | -1.38 (inactive) | -0.471 (inactive) |
| CARFYRSRKKAGNASASA [FS-1707] | 0.676 (inactive) | 1.31 | 0.114 (inactive) |
| CALHGRRRREAGNASASA [FS-456] | 12.8 (active) | 11.9 (active) | 10.7 (active) |
| CAVFARHLREAGNASASA [FS-921] | 5.03 (active) | 6.28 (active) | 4.54 (active) |
| CACCTTPCSGAGNASASA [HC1960] | -1.19 (inactive) | -0.424 (inactive) | -0.858 (inactive) |
| CAWCLWWLQYAGNASASA [HC581] | -0.105 (inactive) | -0.224 (inactive) | -0.828 (inactive) |
| CAWFGCTWMNAGNASASA [HC435] | -0.725 (inactive) | 1.68 | 1.37 |
| CATDFDQGWGAGNASASA [HC392] | -0.591 (inactive) | -2.3 (inactive) | -1.94 (inactive) |
| CAGGGGGGGGAGNASASA [NE1] | 1.03 | 0.409 (inactive) | 1.54 |
| CAGGGRTRREAGNASASA [FS-427] | 3.88 (active) | 3.57 (active) | 2.42 |
| CAMSGEVPSTAGNASASA [HC1095] | -0.208 (inactive) | -0.846 (inactive) | 0.503 (inactive) |
| CAEGGRRRREAGNASASA [FS-1318] | 4.58 (active) | 3.64 (active) | 2.94 |
| CAMSGRRLREAGNASASA [FS-1468] | 3.25 | 3.96 (active) | 3.6 (active) |
| CAPPLEGEPGAGNASASA [HC1355] | 0.988 (inactive) | 0.95 (inactive) | 0.522 (inactive) |
| CAGKSLKKRSAGNASASA [FS-1198] | 10.8 (active) | 8.86 (active) | 8.35 (active) |
| CAGKSVKKRSAGNASASA [FS-161] | 8.72 (active) | 12 (active) | 9.51 (active) |
| CAPEKGGRKPAGNASASA [HC1445] | 0.667 (inactive) | -1.91 (inactive) | -0.0787 (inactive) |
| CATCRNMWSGAGNASASA [HC1186] | 1.45 | 1.34 | 0.472 (inactive) |
